ClpP mod = qHTS Assay for Activators of ClpP; Potency, µM (series often up to 57.5 µM), for the others: at the top dose activity change, negative = active; AID 651965, 2013; ATP-dependent Clp protease proteolytic subunit (Bacillus subtilis (strain 168)), P80244; purified B. subtilis ClpP, FRET peptide cleavage, 20 min; hit rate 1.9% among 340,000; active = well fitted falling curve with a large enough effect; inconclusive = small, poorly fitted or top-dose-only effect; inactive = no such curve, though single readings can be large or run the other way; note: the source files actives as falling curves though it sought activators and does not explain the sign; nearly all actives have a fitted effect of over 65% in size
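Purified B. subtilis ClpP, 10 microg/mL final in Tris/HCl pH8 with KCl, BSA, glycerol and Tween-20, cleaved an Abz/nitrotyrosine-quenched decapeptide. Fluorescence (ex 320, em 430) was read at 0 and 20 min at room temperature. Delta was normalized to 5.8 microM ADEP and DMSO/no-enzyme controls.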
TDP1 block = qHTS Assay for Inhibitors of Tyrosyl-DNA Phosphodiesterase (TDP1); Tyrosyl-DNA phosphodiesterase 1 (Homo sapiens), Q9NUW8; hit rate 0.28% among 350,000; Potency, µM (doses to about 130 µM), for inactives: top-dose activity change, negative = inhibition, actives largely listed as inhibitors; AID 485290, 2010; recombinant TDP1, AlphaScreen DNA substrate cleavage; note: % is set by controls: 0 for no effect and ±100 for the full control effect; nearly all actives have a fitted effect of over 40% in size
Target sequence (Q9NUW8 whole entry, looked up): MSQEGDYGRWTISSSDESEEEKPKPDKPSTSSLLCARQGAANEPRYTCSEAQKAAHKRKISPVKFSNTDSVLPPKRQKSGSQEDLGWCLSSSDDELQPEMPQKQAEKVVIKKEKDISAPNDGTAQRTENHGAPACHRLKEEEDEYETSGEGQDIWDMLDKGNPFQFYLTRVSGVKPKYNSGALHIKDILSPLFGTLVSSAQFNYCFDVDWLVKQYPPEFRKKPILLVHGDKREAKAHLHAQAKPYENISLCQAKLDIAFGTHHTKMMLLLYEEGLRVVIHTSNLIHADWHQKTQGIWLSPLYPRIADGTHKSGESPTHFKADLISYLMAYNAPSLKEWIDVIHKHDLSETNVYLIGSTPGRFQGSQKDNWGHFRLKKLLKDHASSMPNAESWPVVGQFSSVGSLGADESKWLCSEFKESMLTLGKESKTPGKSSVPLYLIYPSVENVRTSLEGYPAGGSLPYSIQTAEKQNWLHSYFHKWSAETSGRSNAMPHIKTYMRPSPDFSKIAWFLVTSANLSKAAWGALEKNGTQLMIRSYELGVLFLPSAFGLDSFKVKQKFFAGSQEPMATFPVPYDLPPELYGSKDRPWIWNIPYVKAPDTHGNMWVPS
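Tdp1 1 nM final; 15 min RT w/ cpd; substrate 15 nM, 5 min; beads 10 ug/ml, 10 min; AlphaScreen read. Neg ctrl: no enzyme.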
TDP1 cell noCPT = qHTS for Inhibitors of human tyrosyl-DNA phosphodiesterase 1 (TDP1): qHTS in cells in absence of CPT | DT40 Tdp1-/- hTDP1 cells, no CPT, ATP luminescence, 48 h | Potency, µM (highest dose often 46.2 µM), without a hit: at the top dose activity change, negative = growth inhibition, hits mostly inhibitors | hit rate 15% among 420,000 | AID 686978, 2013; note: % is set by controls: 0 for no effect and ±100 for the full control effect; nearly all actives have a fitted effect of over 55% in size
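Stably hTDP1-transfected Tdp1-null chicken DT40 cells were treated with library compounds minus camptothecin and grown for at least 48 hr at 37 °C, after which cellular ATP was quantified by luminescence.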
TDP1 cell CPT = qHTS for Inhibitors of human tyrosyl-DNA phosphodiesterase 1 (TDP1): qHTS in cells in presence of CPT. chicken DT40 Tdp1-/-;hTDP1 cells + 20 nM CPT, ATP luminescence, 48 h. Potency, µM (series often up to 46.2 µM), for the others: top-dose activity change, negative = growth inhibition, usual class: inhibitors. hit rate 12% among 420,000; note: % is set by controls: 0 for no effect and ±100 for the full control effect; nearly all actives have a fitted effect of over 55% in size
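Cell growth measured by CellTiter-Glo luminescence after a minimum 48 h, 37 C compound exposure with 20 nM CPT in Tdp1-knockout DT40 cells stably expressing hTDP1, seeded 400/well; qHTS titration format.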
Active calls of the source: *; ? = inconclusive; . = no result shown; [ ] = another dose, or the depositor's remark. The list is not random: actives were taken first. Their share in the collection is about 17%. Unless noted, calls come from the whole dose curve; as a rule, active = well fitted curve in the direction sought with a large enough effect; inconclusive = small, poorly fitted or top-dose-only effect, or another doubt; inactive = no such curve, though single readings can be large; an effect the other way counts as inactive or inconclusive. Potency is the fitted concentration of half-maximal effect.

SMILES | ClpP mod | TDP1 block | TDP1 cell noCPT | TDP1 cell CPT
Cc1ccc(N=Cc2c(O)n(-c3ccc4c(c3)OCO4)c(=O)c3ccccc23)cc1 | -1.2% | 0.0% | ? | ?
COc1ccc(-c2onc(C)c2C)cc1S(=O)(=O)N(C)Cc1ccco1 | 1.0% | 5.3% | ? | ?
COc1ccc(-c2nc3scc(CCNS(=O)(=O)c4c(C)noc4C)n3n2)cc1 | -2.9% | 2.6% | ? | ?
CC(=O)NCCc1c(Cc2ccccc2)[nH]c2ccccc12 | . | 7.3% | ? | ?
Cc1ccc(Sc2ccc(CN3CCCCC3)cc2[N+](=O)[O-])cc1 | -0.9% | . | ? | 18.4µM*
Oc1ccc(CN2CCN(c3ccccc3)CC2)c2cccnc12 | 1.2% | 7.3% | 3.26µM* | 5.17µM*
O=C(NC1CCN(Cc2ccccc2)CC1)c1cncc(Br)c1 | 0.3% | 5.0% | -3.6% | ?
CCOC(=O)c1cnc(Nc2nc3ccccc3o2)nc1CSc1nnc(C)s1 | -1.2% | . | 2.59µM* | 3.26µM*
CN(c1ccccc1)S(=O)(=O)c1cccc(NC(=O)Nc2ccc(Cl)cc2C#N)c1 | -1.0% | 0.0% | 23.1µM* | ?
COc1ccc(NC(=O)CSc2nnc3n2CCCCC3)cc1S(=O)(=O)N(C)C | -0.2% | . | -1.7% | -1.2%
N#Cc1nc(Nc2cc(F)cc(F)c2)nc(NC2CCCC2)n1 | . | -1.1% | . | .
COc1ccc2c(C)c(CCC(=O)NCCCN3CCCC3=O)c(=O)oc2c1C | 4.1% | . | -3.9% | -8.8%
COc1ccc(C(=O)c2c(C)oc3ccc(O)c(CN4CCOCC4)c23)cc1 | -1.1% | 11.1% | 18.4µM* | ?
Cc1ccn2c(Nc3ccc4c(c3)OCCO4)c(-c3ccc(C)o3)nc2c1 | 3.7% | 12.7% | ? | 20.6µM*
CC(OC(=O)CC1CCCCC1)C(=O)Nc1ccc(F)cc1 (stereo not given) | . | -6.6% | ? | -22.6%
O=C(CSc1nnc2c(n1)[nH]c1ccccc12)Nc1cccc(S(=O)(=O)N2CCOCC2)c1 | -1.0% | . | ? | 14.6µM*
Clc1ccc(/C=C/c2ccncc2)cc1Cl | 4.3% | . | -18.4% | 10.1%
Cc1cc(N2CCN(Cc3nc(-c4ccc(Cl)cc4)oc3C)CC2)cc(C)n1 | . | . | 18.4µM* | 11.6µM*
COc1cc2c(cc1OC)C(C)N(C(=O)c1cc3n(n1)C(C(F)(F)F)CC(c1ccco1)N3)CC2 (stereo not given) | 0.9% | -7.3% | ? | ?
Cc1ccc(CNCc2cccn2-c2nnc(N3CCCC3)s2)cc1 | 0.1% | -2.1% | 16.4µM* | ?
CCCC[C@H](NC(=O)[C@H](CO)NC(=O)[C@H](Cc1ccc(O)cc1)NC(=O)[C@H](CO)NC(C)=O)C(=O)N[C@@H](CCC(=O)O)C(=O)N[C@@H](Cc1cnc[nH]1)C(=O)N[C@H](Cc1ccccc1)C(=O)N[C@@H](CCCNC(=N)N)C(=O)N[C@@H](Cc1c[nH]c2ccccc12)C(=O)NCC(=O)N[C@@H](CCCCN)C(=O)N1CCC[C@H]1C(=O)N[C@H](C(N)=O)C(C)C | . | 14.1% | . | .
COc1cc(Cl)c(NC2=CC(=O)C(=O)c3ccccc32)c(OC)c1 | -1.0% | 6.5% | ? | 11.6µM*
COC(=O)[C@@H](NC(=O)C1CCCN(c2nc(C)c3ccc(C)cc3n2)C1)C(C)C (stereo not given in full) | . | . | ? | 13.8%[9.04 µM]
Cc1nc2nc(SCC(=O)NCCc3ccc(Cl)cc3)nn2c(C)c1Cc1ccccc1 | -6.1% | 5.9% | ? | ?
O=C(Nc1cccc(F)c1)C1CCN(C(=O)c2ccc(Cl)cc2)CC1 | 25.1µM* | 0.0% | ? | -22.1%
SMILES | ClpP mod | TDP1 block | TDP1 cell noCPT | TDP1 cell CPT
O=C(Nc1nc2nccc(-c3ccccc3)n2n1)c1ccccc1 | . | 79.4µM* | -17.6% | -7.8%
OC[C@@H]1CN(Cc2cccs2)C[C@H](n2cnc3c(NC4CCC4)ncnc32)O1 | 0.0% | . | -16.9% | -7.2%
CCCn1c(N)c(C(=O)CN(C)CC(=O)Nc2c(Cl)cccc2Cl)c(=O)[nH]c1=O | -0.6% | 0.9% | 23.1µM* | 16.4µM*
CC(CCCC(C)(C)O)CC1C2=C(CCCC2=O)OC2=C1C(=O)CCC2 (stereo not given) | -0.2% | 5.4% | -10.4% | -6.3%
O=c1nc(/C=C/c2cc([N+](=O)[O-])ccc2Cl)cc(C(F)(F)F)[nH]1 | -4.6% | 3.6% | 23.1µM* | ?
O=C(Nc1ccc2c(c1)C(=O)c1ccccc1-2)c1ccccc1 | . | . | ? | 7.5%
